The values below come from PubChem BioAssay (Tox21).

The structures appear in SMILES notation. Inconclusive results are not listed. Active and inactive are the calls of the source. Unless noted, calls follow the shape of the dose curve; as a rule, active = well fitted curve in the direction sought with a large enough effect in the repeat runs; inconclusive = weak or mixed curves; inactive = no such curve, though single readings can be large; an effect the other way counts as inactive or inconclusive.

Test [1] is described as follows: qHTS assay to identify small molecule antagonists of the peroxisome proliferator-activated receptor delta (PPARd) signaling pathway - cell viability counter screen (AID 743213). Also: nearly all actives have a fitted effect of over 50% in size. Also: potency is read from the fitted curve at half-maximal effect. Summed up: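 Viability counter-screen, qHTS format: PPARd-bla HEK293H, L165041 300 nM final, 17 h compound exposure at 37 C, CellTiter-Glo luminescence after 30 min RT.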
Background: Quantitative high-throughput screening tests each substance at several concentrations.

The nature of test [2]: qHTS assay to identify small molecule agonists of the farnesoid-X-receptor (FXR) signaling pathway - cell viability counter screen (AID 743218). Also: nearly all actives have a fitted effect of over 45% in size. Also: potency is read from the fitted curve at half-maximal effect. Summed up: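 Quantitative HTS counter screen measuring ATP-based viability via CellTiter-Glo luminescence in HEK 293T cells carrying a UAS-driven beta-lactamase reporter, after 16 h compound exposure at 37 C.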
Test [3] can be described thus: qHTS assay to identify small molecule antagonists of the farnesoid-X-receptor (FXR) signaling pathway - cell viability counter screen (AID 743221; active = well fitted cell-killing curve with a large enough effect in the repeat runs, not every such curve was filed as active; also: nearly all actives have a fitted effect of over 50% in size; also: potency is read from the fitted curve at half-maximal effect). The essentials: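 Cytotoxicity counter screen run in the FXR-bla reporter wells: HEK 293T cells exposed to compound with 50 uM (final) chenodeoxycholic acid for 16 h, 37 C, then viability measured by CellTiter-Glo luminescence after 30 min, room temperature.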

A short description of test [4]: qHTS assay to identify small molecule agonists of the vitamin D receptor (VDR) signaling pathway - cell viability counter screen (AID 743224). Also: nearly all actives have a fitted effect of over 50% in size. Also: potency is read from the fitted curve at half-maximal effect. Summed up:
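CellTiter-Glo viability readout on VDR-bla cells, measured after 16 h of compound treatment at 37C in the same wells.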

The nature of test [5]: qHTS assay to identify small molecule antagonists of the vitamin D receptor (VDR) signaling pathway - cell viability counter screen (AID 743225). Also: nearly all actives have a fitted effect of over 50% in size. Also: potency is read from the fitted curve at half-maximal effect. The essentials:
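Cytotoxicity counter screen read by CellTiter-Glo luminescence (30 min, room temperature) in the same wells as the VDR-bla antagonist readout. HEK 293T VDR-UAS-bla cells had 16 h at 37C with compound and 3 nM (final) 1-alpha,25-dihydroxyvitamin D3, then 2 h with FRET substrate.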

Test [6] is described as follows: qHTS assay to identify small molecule agonists of the NFkB signaling pathway - cell viability counter screen (AID 1159515; calls by dose curve; also: nearly all actives have a fitted effect of over 55% in size; also: potency is read from the fitted curve at half-maximal effect). The essentials:
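Tox21 library compounds were tested for cytotoxicity against NFkB-bla ME-180 cells during a 5 hr exposure at 37 C. CellTiter-Glo luminescence served as the viability read-out.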

A short description of test [7]: qHTS assay to identify small molecule agonists of the endoplasmic reticulum stress response signaling pathway - cell viability counter screen (AID 1159517; calls by dose curve; also: nearly all actives have a fitted effect of over 50% in size; also: potency is read from the fitted curve at half-maximal effect). Summed up:
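After overnight attachment, ESRE-bla HeLa cells were treated with Tox21 library compounds for 5 hr. CellTiter-Glo luminescence, read 30 min post-addition at room temperature, reported viability.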

A short description of test [8]: qHTS assay to identify small molecule antagonists of the retinoid-related orphan receptor gamma (ROR-gamma) signaling pathway - cell viability counter screen (AID 1159520). Also: nearly all actives have a fitted effect of over 50% in size. Also: potency is read from the fitted curve at half-maximal effect. The essentials:
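Cytotoxicity was read from cellular ATP (CellTiter-Glo luminescence) after 16 hr at 37 C with 1 uM doxycycline induction. The inducer was added 2 hr after compound transfer to Tet-on ROR gamma CHO cells.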

Test [9] concerns the target Nuclear receptor ROR-gamma (Homo sapiens) (UniProt P51449). Put plainly: qHTS assay to identify small molecule antagonists of the retinoid-related orphan receptor gamma (ROR-gamma) signaling pathway (AID 1159521). The essentials: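 Antagonist read-out: drop in luminescence (ONE-Glo) from an RORE-LUC reporter in CHO cells with doxycycline-inducible ROR-gamma; 2 hr compound pretreatment, 1 uM doxycycline, 16 hr incubation at 37 C.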

The nature of test [10]: qHTS assay to identify small molecule agonists of the RXR signaling pathway - cell viability counter screen (AID 1159529). Also: nearly all actives have a fitted effect of over 50% in size. Also: potency is read from the fitted curve at half-maximal effect. Summed up:
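CellTiter-Glo luminescence gave viability in the wells also read for beta-lactamase. Cells (RXR-alpha-UAS-bla HEK 293T, 2% charcoal-stripped FBS medium) had 5 hr plating, then 16 hr compound exposure at 37 C; tetraoctyl ammonium bromide served as positive control.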

Test [11] concerns the target Bile acid receptor (Homo sapiens) (UniProt Q96RI1). The experiment in a line: qHTS assay to identify small molecule antagonists of the farnesoid-X-receptor (FXR) signaling pathway (AID 743217; active = well fitted inhibition curve with a large enough effect in the signal ratio in the repeat runs, not every such curve was filed as active; the % refers to the signal ratio; also: potency is read from the fitted curve at half-maximal effect). Summed up:
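Test compounds are pin-transferred onto FXR-bla HEK 293T cells, then chenodeoxycholic acid is added at 50 uM final. After 16 h at 37 °C, LiveBLAzer B/G substrate is applied for 2 h at room temperature and fluorescence read.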

Test [12] has the same target. The experiment in a line: qHTS assay to identify small molecule agonists of the farnesoid-X-receptor (FXR) signaling pathway (AID 743220; active = well fitted activation curve with a large enough effect in the signal ratio in the repeat runs, not every such curve was filed as active; the % refers to the signal ratio). Summed up:
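FXR-UAS-bla HEK 293T cells carrying a UAS-driven beta-lactamase reporter were plated for 5 h at 37C/5% CO2, then exposed to DMSO-dissolved Tox21 10K compounds for 16 h at 37C. A LiveBLAzer B/G FRET substrate was loaded for 2 h at room temperature before fluorescence reading.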

Test [13] is described as follows: qHTS assay to identify small molecule agonists of the AP-1 signaling pathway - cell viability counter screen (AID 1159525; calls by dose curve; also: nearly all actives have a fitted effect of over 55% in size; also: potency is read from the fitted curve at half-maximal effect). The essentials:
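Intracellular ATP by Cell Titer Glo luminescence (30 min, RT) in the same ME-180 AP-1-bla wells after the 5 h compound exposure at 37 °C. Normalised to tetra n-octyl ammonium bromide and DMSO controls.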

Test [14] addresses Vitamin D3 receptor (Homo sapiens) (UniProt P11473). Put plainly: qHTS assay to identify small molecule agonists of the vitamin D receptor (VDR) signaling pathway (AID 743222; calls by dose curve). Summed up:
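Tox21 cell reporter format: VDR-bla line, 16 h compound exposure in 5% CO2 at 37C, then fluorescence intensity after 2 h with LiveBLAzer B/G FRET substrate.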

For test [15] the target is unchanged. Put plainly: qHTS assay to identify small molecule antagonists of the vitamin D receptor (VDR) signaling pathway (AID 743223; active = well fitted inhibition curve with a large enough effect in the signal ratio in the repeat runs, not every such curve was filed as active; the % refers to the signal ratio). Summed up:
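Antagonist mode: compound added to VDR-bla cells alongside agonist 1alpha,25-dihydroxyvitamin D3 (3 nM final), incubation 16 h at 37C. Read-out is LiveBLAzer FRET fluorescence, 2 h at room temperature.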

Test [16] addresses Retinoic acid receptor RXR-alpha (Homo sapiens) (UniProt P19793). The experiment in a line: qHTS assay to identify small molecule agonists of the RXR signaling pathway (AID 1159527; calls by dose curve; also: nearly all actives have a fitted effect of over 35% in size). The essentials: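 Agonist-mode beta-lactamase reporter assay: HEK 293T RXR-alpha-UAS-bla cells treated 16 hr at 37 C with compounds, 9-cis retinoic acid as positive control. LiveBLAzer FRET substrate, 405 nm excitation, 460/530 nm emission.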

The nature of test [17]: qHTS assay to identify small molecule agonists of the AP-1 signaling pathway (AID 1159526; calls by dose curve).
Test [18] deals with Peroxisome proliferator-activated receptor delta (Homo sapiens) (UniProt Q03181). The experiment in a line: qHTS assay to identify small molecule antagonists of the peroxisome proliferator-activated receptor delta (PPARd) signaling pathway (AID 743215; active = well fitted inhibition curve with a large enough effect in the signal ratio in the repeat runs, not every such curve was filed as active; the % refers to the signal ratio;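 also: cells stimulated with agonist L165041 at 300 nM final during compound exposure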; also: potency is read from the fitted curve at half-maximal effect). Summed up:
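Here, a reporter line (HEK293H, beta-lactamase under a UAS) measures PPARd signaling. Compounds are tested against agonist L165041 at 300 nM final concentration over 17 h at 37 C, with fluorescence read after substrate.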

Chain of Vitamin D3 receptor (Homo sapiens) (P11473 whole entry, looked up): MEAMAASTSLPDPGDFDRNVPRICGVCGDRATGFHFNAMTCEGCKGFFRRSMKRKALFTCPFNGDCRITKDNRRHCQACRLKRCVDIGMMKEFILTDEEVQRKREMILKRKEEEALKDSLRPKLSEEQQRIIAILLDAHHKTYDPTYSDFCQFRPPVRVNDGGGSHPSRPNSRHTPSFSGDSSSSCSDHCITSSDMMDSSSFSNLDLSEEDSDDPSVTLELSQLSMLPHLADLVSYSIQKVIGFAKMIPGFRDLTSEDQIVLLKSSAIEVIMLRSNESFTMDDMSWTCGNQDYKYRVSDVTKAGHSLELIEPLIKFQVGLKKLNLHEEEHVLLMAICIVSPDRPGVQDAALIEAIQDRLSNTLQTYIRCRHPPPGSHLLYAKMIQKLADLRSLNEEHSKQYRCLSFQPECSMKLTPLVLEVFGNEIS
Chain of Bile acid receptor (Homo sapiens) (Q96RI1 whole entry, looked up): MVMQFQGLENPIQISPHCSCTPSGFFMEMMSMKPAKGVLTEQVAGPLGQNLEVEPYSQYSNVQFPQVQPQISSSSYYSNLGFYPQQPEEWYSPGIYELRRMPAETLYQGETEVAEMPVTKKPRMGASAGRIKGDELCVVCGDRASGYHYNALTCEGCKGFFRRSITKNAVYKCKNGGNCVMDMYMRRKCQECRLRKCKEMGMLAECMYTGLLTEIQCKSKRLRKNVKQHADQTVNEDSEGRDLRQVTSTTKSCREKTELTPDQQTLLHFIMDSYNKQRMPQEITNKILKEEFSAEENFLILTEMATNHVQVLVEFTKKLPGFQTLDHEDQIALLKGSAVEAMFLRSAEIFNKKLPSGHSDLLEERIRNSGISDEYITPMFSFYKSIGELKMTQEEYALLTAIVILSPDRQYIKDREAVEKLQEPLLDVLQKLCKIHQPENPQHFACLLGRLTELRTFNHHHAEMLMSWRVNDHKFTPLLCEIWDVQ
Chain of Peroxisome proliferator-activated receptor delta (Homo sapiens) (Q03181 whole entry, looked up): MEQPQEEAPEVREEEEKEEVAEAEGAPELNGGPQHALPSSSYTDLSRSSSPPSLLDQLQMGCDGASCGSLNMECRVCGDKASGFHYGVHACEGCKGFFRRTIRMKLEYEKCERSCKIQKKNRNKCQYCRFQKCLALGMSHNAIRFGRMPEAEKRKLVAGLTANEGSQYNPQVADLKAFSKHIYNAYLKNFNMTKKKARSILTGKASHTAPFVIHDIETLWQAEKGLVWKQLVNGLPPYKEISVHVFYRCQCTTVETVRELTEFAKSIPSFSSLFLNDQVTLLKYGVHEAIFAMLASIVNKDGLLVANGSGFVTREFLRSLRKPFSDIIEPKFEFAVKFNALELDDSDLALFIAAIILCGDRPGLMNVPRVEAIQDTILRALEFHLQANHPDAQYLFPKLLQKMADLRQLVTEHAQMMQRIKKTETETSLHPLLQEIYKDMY
Chain of Retinoic acid receptor RXR-alpha (Homo sapiens) (P19793 whole entry, looked up): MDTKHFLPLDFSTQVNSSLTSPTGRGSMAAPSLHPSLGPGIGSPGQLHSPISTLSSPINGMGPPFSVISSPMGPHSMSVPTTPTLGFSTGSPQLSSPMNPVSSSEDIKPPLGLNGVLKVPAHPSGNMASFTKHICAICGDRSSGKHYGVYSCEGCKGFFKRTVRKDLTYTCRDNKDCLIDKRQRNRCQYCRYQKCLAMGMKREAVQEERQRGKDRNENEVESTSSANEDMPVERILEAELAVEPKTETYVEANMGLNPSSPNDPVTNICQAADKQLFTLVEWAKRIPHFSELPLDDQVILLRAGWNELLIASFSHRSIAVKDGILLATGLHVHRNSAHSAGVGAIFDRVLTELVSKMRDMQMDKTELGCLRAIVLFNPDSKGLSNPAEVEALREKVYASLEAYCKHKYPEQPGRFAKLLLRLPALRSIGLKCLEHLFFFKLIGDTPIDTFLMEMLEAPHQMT

Take `[Cl][Bi]([Cl])([c]1ccccc1)([c]1ccccc1)[c]1ccccc1`: the Potency is 4.87 µM (active) in test [1]; 5.46 µM (active) in [2]; 10.9 µM (active) in [3]; 3.87 µM (active) in test [4]; 2.44 µM (active) in test [5]; 54.6 µM (active) in test [6]. Moreover, the Potency is 38.7 µM (active) in test [7], 12.1 µM (active) in [8], 2.16 µM (active) in test [9] and 2.74 µM (active) in [10].
As for `CSc1ccc2c(c1)C(N1CCN(C)CC1)Cc1ccccc1S2` (stereo unspecified), the Potency in [1] was 16.8 µM (active); in test [2] it was 26.6 µM (active); in test [4] it was 23.7 µM (active); in test [6], 23.9 µM (active); in [7], 19 µM (active); in test [10] it was 23.9 µM (active). The Potency result in test [11], in test [12], in test [8] and in test [13] was “inactive” in each case.
Consider `CCOc1nc2cccc(C(=O)OC(C)OC(=O)OC3CCCCC3)c2n1Cc1ccc(-c2ccccc2-c2nn[nH]n2)cc1` (stereo unspecified), for which the Potency in test [1] was 17.4 µM (active); in [2], 15.5 µM (active); in test [4], 27.5 µM (active); in test [5] it was 19.5 µM (active); in [6], 43.6 µM (active); in test [7] it was 21.9 µM (active). Besides, the Potency in [8] was 24.3 µM (active); in [13] it was 27.5 µM (active); in test [10] it was 27.5 µM (active). The Potency result in [12] is “inactive”.
As to `Cc1onc(-c2ccccc2Cl)c1C(=O)N[C@@H]1C(=O)N2[C@@H]1SC(C)(C)[C@@H]2C(=O)O`, the Potency entry in test [1], in [11], in test [2], in test [12], in [3] and in test [14] was “inactive” throughout. Besides, the Potency entry in test [15], in test [4], in test [5], in [6], in test [7] and in test [8] was “inactive” throughout. The Potency result in test [13], in test [16] and in [10] was “inactive” each time.
`CN(C)[C@@H]1C(=O)C(C(N)=O)=C(O)[C@@]2(O)C(=O)C3=C(O)c4c(O)ccc(Cl)c4[C@@H](O)[C@H]3C[C@@H]12`: the Potency entry in test [1], in [3], in test [4], in test [6], in test [7] and in test [8] was “inactive” in each case. The Potency result in test [13], in [17] and in [10] was “inactive” each time.
`Cc1ccc(-n2nc(C(C)(C)C)cc2NC(=O)Nc2ccc(OCCN3CCOCC3)c3ccccc23)cc1`: in [11], the Potency is 16.8 µM (active). The Potency entry in test [12], in test [4], in test [5], in test [6], in [7] and in [8] was “inactive” throughout. For the same molecule, the Potency entry in [13] and in test [17] was “inactive” each time.
Consider `CC(C)OC(=O)c1cc2c(OCC(O)CNC(C)(C)C)cccc2[nH]1` (stereo unspecified), for which the Potency result in test [1], in test [18], in test [2], in test [14], in [4] and in test [6] was “inactive” each time. The Potency entry in test [7], in test [8], in test [13], in test [17] and in test [10] was “inactive” in each case.
`OC1(c2ccc(Cl)c(C(F)(F)F)c2)CCN(CCCC(c2ccc(F)cc2)c2ccc(F)cc2)CC1`: the Potency was 11.9 µM (active) in test [1]; 26.6 µM (active) in test [18]; 9.44 µM (active) in test [2]; 26.6 µM (active) in test [3]; 13.3 µM (active) in test [4]; 10.7 µM (active) in test [5]. Also, the Potency in [6] was 12 µM (active); in test [7] it was 8.49 µM (active); in [8], 9.44 µM (active); in test [13], 9.52 µM (active); in [10], 6.74 µM (active).
As for `CCOC(=O)/C=C(C)/C=C/C=C(C)/C=C/c1c(C)cc(OC)c(C)c1C`, the Potency entry in test [1], in [2], in [3], in test [4], in test [5] and in test [6] was “inactive” each time. The Potency result in [7], in [8], in [13], in test [17] and in test [10] was “inactive” in each case.
